These results are taken from PubChem BioAssay.

As usually defined, the inhibition is the drop in the measured response relative to a control, in per cent.

Calls of active or inactive are those of the source.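 Rule for the calls, unless noted: active = inhibition of the reporter signal at or above 50%; inactive = inhibition below 50%.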

The nature of assay [1]: inhibitors of TNFa-induced NFkB p65 translocation, primary screen, imaging, HUVEC, MLSMR starter and 10KST1 sets (AID 438;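 active = inhibition above 20% together with a positive visual image hit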;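 note: compound added about 3h40 before a 20 min TNFalpha stimulation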;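 for inhibition: signal is the nuclear over cytoplasmic p65 intensity ratio per well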). The note with it: HUVEC TNFa-induced p65 nuclear translocation; cell count: measured here: nuclei count (cytotoxicity indicator), at 2.08 µM; inhibition: at 2 µM, stronger effect = higher value, 0% TNFa-plus-vehicle, 100% no-TNFa wells.
Assay [2] in a line: inhibitors of mutant huntingtin aggregation, primary screen, imaging, exon1htt(103Q)mCFP cells, high-content imaging (AID 483;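 active = visual image review flags a hit and inhibition of aggregation exceeds 20%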;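 note: compound exposure lasted 3 days before fixation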;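 for nuclei count: percent of the per-plate median nuclei count of sample wells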). The note with it: exon1htt(103Q)mCFP cell line, aggregate imaging, at 2 µM; inhibition of aggregation: stronger effect = higher value; nuclei count: measured here: cell count, toxicity.
Assay [3] is described as follows: inhibitors of E-selectin induction by TNFa, primary screen, imaging, HUVEC, immunofluorescence, MLSMR starter and 10KST1 sets (AID 487;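 active = visually confirmed hit in the image check and inhibition above 20%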;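 for inhibition: signal is fraction of cell area covered by stained E-selectin grains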;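 for nuclei count: 100% = median nuclei count of all wells on the same plate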). The note with it: HUVEC TNFalpha-induced E-selectin immunofluorescence imaging, at 2 µM; inhibition: stronger effect = higher value; nuclei count: measured here: cell number, toxicity.
In assay [4] the target is Voltage-gated potassium channel subunit beta-2 (Rattus norvegicus) (UniProt P62483). Kind of assay: KvBeta enzyme negative modulators, primary screen, biochemical, NADPH fluorescence (AID 622;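 active = fluorescence slope higher than the sample average by over 3 SD, cut at about -0.22 in these data, passing the limit was not always enough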;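 note: slope of raw intensity against log time taken from 70 to 1610 s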). The note with it: recombinant KvBeta, 4-cyanobenzaldehyde reduction, at 10 µM, stronger effect = higher value.
For assay [5] the target is unchanged. Kind of assay: KvBeta positive modulators, primary screen, biochemical, NADPH fluorescence (AID 623;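 active = NADPH fluorescence slope more negative than the mean of all samples by about 3 SD, 99.7% confidence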;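 note: fluorescence intensity change per second fitted from 20 to 320 s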). The note with it: Recombinant KvBeta, NADPH fluorescence decrease slope, 10 min; at 10 µM; stronger effect = lower value.
For assay [6], the target named is Alpha-2C adrenergic receptor (Homo sapiens) (UniProt P18825). Kind of assay: modulators of alpha2C/GIRK thallium flux, primary screen, cell-based, HEK293 alpha2C/GIRK1/2 (AID 624;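 active = fluorescence slope after compound addition differing from the mean of all screened samples at 99.7% confidence, in either direction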;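 note: slope of fluorescence ratio to pre-addition baseline per second over 15 to 24 s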). The note with it: thallium flux BTC fluorescence, at 10 µM, actives lie on both sides.
Assay [7] is described as follows: inhibitors of Sendai virus-induced IRF3 signaling, primary screen, TLR/RLR signaling modifier project, cell-based, Sendai virus stimulus, luciferase, 10K MLSCN set (AID 602276;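 active = inhibition at or above 50% at 10 µM; inactive = inhibition below 50%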;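 note: firefly luciferase from ISG56 promoter only with Renilla not read in this screen; 0% = Sendai virus plus DMSO and 100% = medium plus DMSO without virus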). The note with it: HEK293 RL24 IRF3 luciferase reporter, at 10 µM, stronger effect = higher value. In general terms: A reporter such as luciferase makes a cellular process visible.
Assay [8] in a line: inhibitors of poly I:C-induced TLR3 signaling, primary screen, cell-based, poly I:C stimulus, luciferase, 10K MLSCN set (AID 602277). The note with it: HEK293-TLR3 RL24 IRF3 luciferase reporter, at 10 µM, stronger effect = higher value.

Sequence of Voltage-gated potassium channel subunit beta-2 (Rattus norvegicus) (P62483 whole entry, looked up): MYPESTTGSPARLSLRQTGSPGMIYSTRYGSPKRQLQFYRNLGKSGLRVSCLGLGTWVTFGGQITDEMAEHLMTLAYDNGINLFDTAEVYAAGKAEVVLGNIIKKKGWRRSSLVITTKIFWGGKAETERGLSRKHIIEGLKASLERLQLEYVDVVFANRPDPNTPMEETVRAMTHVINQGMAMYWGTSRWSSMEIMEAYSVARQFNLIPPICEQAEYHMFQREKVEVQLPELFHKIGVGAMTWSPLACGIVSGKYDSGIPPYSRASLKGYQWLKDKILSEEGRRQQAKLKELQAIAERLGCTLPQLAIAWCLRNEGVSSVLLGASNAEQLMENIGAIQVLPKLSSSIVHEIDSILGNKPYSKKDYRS
Sequence of Alpha-2C adrenergic receptor (Homo sapiens) (P18825 whole entry, looked up): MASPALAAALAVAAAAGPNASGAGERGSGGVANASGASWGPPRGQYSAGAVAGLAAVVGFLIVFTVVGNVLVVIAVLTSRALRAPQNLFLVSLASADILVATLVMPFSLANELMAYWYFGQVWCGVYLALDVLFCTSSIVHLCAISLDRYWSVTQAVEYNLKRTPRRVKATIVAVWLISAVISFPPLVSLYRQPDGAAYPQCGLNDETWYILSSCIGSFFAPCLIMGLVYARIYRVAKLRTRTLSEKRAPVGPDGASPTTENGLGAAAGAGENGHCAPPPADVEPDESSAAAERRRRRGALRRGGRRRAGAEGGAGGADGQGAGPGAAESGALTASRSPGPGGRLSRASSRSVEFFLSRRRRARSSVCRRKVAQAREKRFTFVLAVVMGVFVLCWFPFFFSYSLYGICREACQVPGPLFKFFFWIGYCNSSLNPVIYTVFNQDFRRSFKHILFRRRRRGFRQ

Take `CCn1c(SCC(=O)C(C)(C)C)nnc1-c1cnccn1`: the cell count in assay [1] is 581. Further, the inhibition is 6.5% (inactive) in assay [1], -27.3% (inactive) in assay [3], 2.48% (inactive) in assay [7] and 1.65% (inactive) in assay [8]. Further, in assay [2], the inhibition of aggregation is 9.1% (inactive). Also, the nuclei count worked out at 98.5% in assay [2] and 100% in assay [3]. In addition, the fluorescence slope in assay [4] was -0.51 (inactive). Further, in assay [5], the NADPH fluorescence slope was -6.4e-06 (inactive). For the same compound, in assay [6], the slope was 0.00526 (inactive).

With `N/C(=N/O)c1nc(N2CCCC2)nc(N(c2ccccc2)c2ccccc2)n1`, the cell count in assay [1] came out at 371. In addition, the inhibition in assay [1] was 0.4% (inactive); in assay [3], -300% (inactive); in assay [7], 13.2% (inactive); in assay [8], 40.9% (inactive). In addition, the inhibition of aggregation in assay [2] is -18.1% (inactive). Also, the results for the nuclei count in assay [2] and in assay [3] were 90.7% and 104%, respectively. In addition, the fluorescence slope in assay [4] is -0.593 (inactive). The NADPH fluorescence slope in assay [5] is -3.2e-05 (inactive). In addition, the slope in assay [6] was 0.00592 (inactive).

On to `O=C(Nc1cccc(-c2nnc(-c3ccccc3)o2)c1)C1CCCCC1`, for which the cell count in assay [1] is 666. For the same compound, the inhibition in assay [1] is -2.8% (inactive); in assay [3], -21.3% (inactive); in assay [7] it was -20.4% (inactive); in assay [8], -62.4% (inactive). The inhibition of aggregation in assay [2] was -15.1% (inactive). In addition, the nuclei count in assay [2] came out at 109%; in assay [3], 116%. The fluorescence slope in assay [4] is -0.589 (inactive). The NADPH fluorescence slope in assay [5] is -1.7e-05 (inactive). In addition, the slope in assay [6] was 0.00531 (inactive).

On to `O=C(Nc1ccc(N2CCOCC2)c(Cl)c1)c1ccc(Br)o1`, for which the cell count in assay [1] worked out at 708. Besides, the inhibition in assay [1] is 8.2% (inactive); in assay [3], -109% (inactive); in assay [7] it was -54.1% (inactive); in assay [8], -162% (inactive). In addition, the inhibition of aggregation in assay [2] was 4.4% (inactive). Also, the nuclei count in assay [2] was found to be 103%; in assay [3], 104%. Besides, in assay [4], the fluorescence slope was -0.497 (inactive). Besides, the NADPH fluorescence slope in assay [5] was -0.000111 (inactive). In addition, the slope in assay [6] is 0.00715 (inactive).

For `CCOc1cc2[nH]c(=O)n(CCCCC(=O)NCc3ccco3)c(=O)c2cc1OCC`, the cell count in assay [1] is 394. The inhibition is -17.9% (inactive) in assay [1], -41.6% (inactive) in assay [3], 9.08% (inactive) in assay [7] and 35.9% (inactive) in assay [8]. For the same compound, the inhibition of aggregation in assay [2] is -0.5% (inactive). In addition, the nuclei count in assay [2] was 117%; in assay [3], 110%. Further, the fluorescence slope in assay [4] was -0.508 (inactive). Moreover, the NADPH fluorescence slope in assay [5] is -6e-05 (inactive). Also, the slope in assay [6] was 0.00662 (inactive).

Take `Nc1nnnn1NCc1cccc(OCc2ccccc2)c1`: the cell count in assay [1] was found to be 582. The inhibition in assay [1] was -9.5% (inactive); in assay [3] it was -2.2% (inactive); in assay [7], 5.03% (inactive); in assay [8] it was -6.8% (inactive). In addition, in assay [2], the inhibition of aggregation was 11.2% (inactive). The figures for the nuclei count in assay [2] and in assay [3] were 64.2% and 137%, respectively. Besides, the fluorescence slope in assay [4] is -0.5 (inactive). The NADPH fluorescence slope in assay [5] was -2.7e-05 (inactive). The slope in assay [6] was 0.00425 (inactive).

As to `CCCCOn1c(C)c(C(=O)OCC)c2c3nonc3ccc21`, the cell count in assay [1] amounted to 596. Further, the inhibition is -27.1% (inactive) in assay [1], -12.4% (inactive) in assay [3], -10.2% (inactive) in assay [7] and -12.6% (inactive) in assay [8]. For the same compound, the inhibition of aggregation in assay [2] is -30.2% (inactive). Also, the nuclei count amounted to 116% in assay [2] and 101% in assay [3]. The fluorescence slope in assay [4] was -0.458 (inactive). Also, the NADPH fluorescence slope in assay [5] is 6.8e-06 (inactive). For the same compound, the slope in assay [6] is 0.00452 (inactive).

Consider `O=C(NCCCN1CCOCC1)c1ccc(CS(=O)(=O)c2c(Cl)cccc2Cl)o1`, for which, in assay [1], the cell count is 440. In addition, the inhibition in assay [1] was 0.9% (inactive); in assay [3], -46.8% (inactive); in assay [7] it was -8.21% (inactive); in assay [8], 6.97% (inactive). In addition, the inhibition of aggregation in assay [2] is -10.5% (inactive). Besides, the nuclei count in assay [2] was found to be 98.2%; in assay [3], 103%. In addition, in assay [4], the fluorescence slope is -0.458 (inactive). Moreover, in assay [5], the NADPH fluorescence slope is 2.8e-05 (inactive). In addition, the slope in assay [6] is 0.00463 (inactive).

As to `CCc1c(C(=O)NCCc2ccc(OC)c(OC)c2)[nH]c(C)c1C(C)=O`, the cell count in assay [1] turned out to be 274. For the same compound, the inhibition in assay [1] was 2.4% (inactive); in assay [3], 5.2% (inactive); in assay [7], 17.6% (inactive); in assay [8] it was 16.1% (inactive). Also, the inhibition of aggregation in assay [2] is -21.3% (inactive). Moreover, the nuclei count was 107% in assay [2] and 93.4% in assay [3]. For the same compound, the fluorescence slope in assay [4] is -0.34 (inactive). Further, in assay [5], the NADPH fluorescence slope is -1.2e-05 (inactive). The slope in assay [6] was 0.00669 (inactive).

As to `O=C(CSCc1ccc(F)cc1)NC1CCCC1`, the cell count in assay [1] was determined as 750. Further, the inhibition in assay [1] is -2.8% (inactive); in assay [3] it was 33% (inactive); in assay [7] it was -26.1% (inactive); in assay [8] it was -75.4% (inactive). Further, the inhibition of aggregation in assay [2] is 12.7% (inactive). The nuclei count in assay [2] worked out at 101%; in assay [3], 93.5%. The fluorescence slope in assay [4] was -0.493 (inactive). Moreover, the NADPH fluorescence slope in assay [5] is -5.3e-05 (inactive). In assay [6], the slope was 0.00649 (inactive).

As for `O=c1ccc2cc3c([nH]c4ccc(Br)cc43)oc-2c1O`, the cell count in assay [1] turned out to be 447. Further, the inhibition in assay [1] was 4.7% (inactive); in assay [3], -84.7% (inactive); in assay [7], 11.2% (inactive); in assay [8], 24.2% (inactive). The inhibition of aggregation in assay [2] was -0.5% (inactive). Further, the nuclei count came out at 111% in assay [2] and 109% in assay [3]. In assay [4], the fluorescence slope is -0.596 (inactive). In addition, in assay [5], the NADPH fluorescence slope is -5.1e-05 (inactive). For the same compound, the slope in assay [6] was 0.00638 (inactive).

For the compound `Cc1cccc(NC(=O)c2cc(NC(=O)c3ccco3)ccc2Cl)n1`, in assay [1], the cell count worked out at 678. The inhibition in assay [1] was -2.8% (inactive); in assay [3], 19.9% (inactive); in assay [7], 1.7% (inactive); in assay [8] it was -7.38% (inactive). The inhibition of aggregation in assay [2] is 16.4% (inactive). Moreover, the results for the nuclei count in assay [2] and in assay [3] were 83.5% and 98%, respectively. The fluorescence slope in assay [4] is -0.529 (inactive). Further, in assay [5], the NADPH fluorescence slope was 1.5e-06 (inactive). Also, the slope in assay [6] was 0.00521 (inactive).

With `COC(=O)c1c(NC(=O)CSc2nnc(-c3cccnc3)n2Cc2ccco2)sc(C)c1C`, the cell count in assay [1] is 505. The inhibition was -5.5% (inactive) in assay [1], 29.5% (inactive) in assay [3], 4.42% (inactive) in assay [7] and 16.1% (inactive) in assay [8]. Besides, in assay [2], the inhibition of aggregation was 24% (inactive). For the same compound, the nuclei count is 101% in assay [2] and 104% in assay [3]. Moreover, the fluorescence slope in assay [4] was -0.579 (inactive). In assay [5], the NADPH fluorescence slope was -2.7e-05 (inactive). Besides, the slope in assay [6] is 0.00567 (inactive).

Consider `CCn1c(NC(=O)c2cccc(Cn3cc(Cl)cn3)c2)nc2ccccc21`, for which, in assay [1], the cell count came out at 598. Besides, the inhibition in assay [1] was 4% (inactive); in assay [3], -45.1% (inactive); in assay [7], -3.99% (inactive); in assay [8], -9.89% (inactive). The inhibition of aggregation in assay [2] is 13.3% (inactive). The nuclei count was determined as 81.8% in assay [2] and 110% in assay [3]. Besides, in assay [4], the fluorescence slope was -0.506 (inactive). Also, in assay [5], the NADPH fluorescence slope is -5.4e-05 (inactive). Besides, the slope in assay [6] was 0.0059 (inactive).
